The AC50 is the midpoint of the concentration-response curve, whichever way the signal moves.

This passage reports outcome and AC50 results from PubChem BioAssay (EPA / NIEHS).

Results filed as inconclusive are left out. The source made the active and inactive calls. How the source made its calls: active means hit-call score of the fitted dose curve at least 0.9, where 1 is the maximum; inconclusive means response in the unintended direction; inactive means score below 0.9.

Read-out in the experiment: HMG-CoA synthase (HMGCS2), HMGCS2 (gene 3158)
Briefly: CLD_HMGCS2_24hr: CellzDirect (CLD) Gene Expression Assay for HMG-CoA synthase (HMGCS2) at 24 hours (AID 2283691). The protocol: CLD_24hr is a cell-based, multiplexed-readout assay that uses hepatocyte, a human liver primary cell, with measurements taken at 24 hours after chemical dosing in a 96-well plate.CLD_HMGCS2_24hr is one of 16 assay component(s) measured or calculated from the CLD_24hr assay. It is designed to make measurements of mRNA induction, a form of inducible reporter, as detected with chemiluminescence signals by Quantitative Nuclease Protection Assay (qNPA) technology.Data from the assay component CLD_HMGCS2_24hr was analyzed at the endpoint, CLD_HMGCS2_24hr, in the positive analysis fitting direction relative to DMSO as the negative control and baseline of activity. Using a type of inducible reporter, gain-of-signal activity can be used to understand changes in the reporter gene as they relate to the gene HMGCS2. Furthermore, this assay endpoint can be referred to as a primary readout. To generalize the intended target to other relatable targets, this assay endpoint is annotated to the lyase intended target family, where subfamily is HMG-CoA synthase.
Human hepatocyte cultures were treated daily for two consecutive days with fresh dosing solutions containing appropriate concentrations of the 320 ToxCast chemicals (chemical identities were blinded to CellzDirect and other ToxCast collaborators), vehicle control (0.2% DMSO), and positive control inducers as summarized in Table 1. Due to the large number of treatment groups and chemicals examined, the ToxCast chemicals were divided into two groups (spanning two independent cultures of hepatocytes from separate donor preparations (Hu778: ToxCast plates 1 and 2; Hu776: ToxCast plates 3 and 4). Each preparation of human hepatocyte cultures was treated with respective vehicle control, medium only control, set of six positive controls/reference chemicals for the five hepatic receptor pathways, and a subset of eight of the ToxCast chemicals (indoxacarb, pyrithiobac-sodium, norflurazon, cyhalofop-butyl, methomyl, thiram, acetochlor, and propiconazole). These replicate data, coupled with internal replicates designed within the blinded ToxCast chemical library, provided additional data to evaluate interindividual differences between hepatocyte preparations and their potential impact on chemical profiles.Cell morphology and integrity were evaluated using phase-contrast microscopy as an indicator of hepatocyte cell health (Tyson & Green, 1987). Cultures for each treatment group (i.e., media, vehicle [0.2% DMSO], positive control inducers [multiple concentrations], and the ToxCast chemicals [multiple concentrations]) were observed and cell morphology was assessed relative to vehicle control cultures at each harvest time point (0, 6, 24, or 48 h). […] Images were evaluated at the conclusion of the study to assess changes in cell integrity and account for the effects of chemical exposure on uncharacteristic changes in concentration-dependent gene expression profiles. The results from these determinations of apparent cytotoxicity were annotated (yes/no) alongside the corresponding qNPA data for reference.At the conclusion of each treatment period, hepatocyte cultures (96-well) were washed with 1 volume of HBSS, lysed by addition of 25 ul ArrayPlate lysis buffer (HTG, Tucson, AZ), and 70 ul/well of Denaturation Oil, denatured by incubation at 95C for 10 min, and frozen at approximately -70C until analysis by nuclease protection assay (qNPA) (Roberts et al., 2007). For qNPA analysis, cell lysates were thawed at 50C for approximately 30 min, qNPA probes were added, and samples were incubated at 95C for 10 min to begin the detection process by denaturing the target RNA, dissociating the duplexes and secondary structure hybridization. At the conclusion of the hybridization period, S1 nuclease reagent was added to each sample to digest all nonprotected nucleotides at 50C for 60-90 min. […]
Turning to `CC(C)N1C(=O)c2ccccc2NS1(=O)=O`, the compound was called inactive.

With `CC1(C)C(C(=O)OC(C#N)c2cccc(Oc3ccccc3)c2)C1(C)C` (stereo unspecified), the compound was classed as inactive.

For the compound `CCCN(CC)CC1COC2(CCC(C(C)(C)C)CC2)O1` (stereo unspecified), the AC50 was 74.2 nM (active).

Regarding `COP(=O)(OC)O/C(C)=C/C(=O)N(C)C`, the compound was classed as inactive.

As for `CCOc1nc(F)cc2nc(S(=O)(=O)Nc3c(Cl)cccc3Cl)nn12`, the outcome was inactive.

For `CN=C=S`, the outcome was inactive.

In the case of `CCNC(=O)NC(=O)C(C#N)=NOC`, the call was inactive.

As for `CCOC(=O)C(C)OC(=O)c1cc(Oc2ccc(C(F)(F)F)cc2Cl)ccc1[N+](=O)[O-]` (stereo unspecified), the AC50 is 310 nM (active).

For the compound `COC(=O)NS(=O)(=O)c1ccc(N)cc1`, the call was inactive.

For the compound `CS(=O)(=O)c1ccc(C(=O)C2C(=O)CCCC2=O)c([N+](=O)[O-])c1`, the call was inactive.

Take `CCOP(=O)(OCC)Oc1nc(Cl)c(Cl)cc1Cl`: the result was inactive.

For the compound `N#CN=C1SCCN1Cc1ccc(Cl)nc1`, the call was inactive.

`CSC(=O)c1c(C(F)F)nc(C(F)(F)F)c(C(=O)SC)c1CC(C)C`: the result was inactive.

Consider `COCc1cnc(C2=NC(C)(C(C)C)C(=O)N2)c(C(=O)O)c1` (stereo unspecified), for which the outcome was inactive.

As for `Cc1nc(N(C)C)nc(OC(=O)N(C)C)c1C`, the call was inactive.

For the compound `Nc1c(Cl)c(Cl)nc(C(=O)O)c1Cl`, the call was inactive.
